In the supplement of paper PMC10849652:
The full data set covers some 7,900 targets. This sample favours those with a hit. About 0.6% of all pairs of compound and target were hits.

These targets were tested with C1=CC=C(C=C1)C2=NC(=C(N2)C3=CC=NC=C3)C4=CC(=C(C=C4)Cl)O (assay: log2 fold change, soluble protein after heating vs DMSO (PISA); higher = thermal stabilisation; K562 cells, 10 uM, 30 min; active = over 0.2 and 3.5 SD of the protein, either way, in both replicates (recomputed)).
Procedure, shortened: (§1)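 Values are thermal stability changes relative to control samples and are taken from duplicates. They are stated as log2 fold changes. Before quantification by TMTpro 16plex LC-MS/MS with equalised channel sums, K562 cells at 2×10^6 cells/mL were treated with 10 μM compound for 30 min, heated in aliquots for 3 min across 48°C-58°C, pooled, extracted in PBS with 0.5% NP-40 at 4°C, and centrifuged at 21,000xg for 90 min to give the soluble supernatant.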

Sequence of UniProt Q9BT78 (Q9BT78 whole entry, looked up): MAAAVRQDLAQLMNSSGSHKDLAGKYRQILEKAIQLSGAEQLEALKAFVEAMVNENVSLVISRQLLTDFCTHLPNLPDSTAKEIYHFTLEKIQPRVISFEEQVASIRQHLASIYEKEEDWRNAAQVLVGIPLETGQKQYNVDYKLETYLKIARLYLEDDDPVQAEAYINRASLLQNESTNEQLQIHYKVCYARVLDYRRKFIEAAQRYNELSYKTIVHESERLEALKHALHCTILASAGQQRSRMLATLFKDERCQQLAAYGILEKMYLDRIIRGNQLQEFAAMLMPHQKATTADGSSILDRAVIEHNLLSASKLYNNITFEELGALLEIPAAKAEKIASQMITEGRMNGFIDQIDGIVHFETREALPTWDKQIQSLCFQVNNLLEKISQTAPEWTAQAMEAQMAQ
Sequence of UniProt Q13901 (Q13901 whole entry, looked up): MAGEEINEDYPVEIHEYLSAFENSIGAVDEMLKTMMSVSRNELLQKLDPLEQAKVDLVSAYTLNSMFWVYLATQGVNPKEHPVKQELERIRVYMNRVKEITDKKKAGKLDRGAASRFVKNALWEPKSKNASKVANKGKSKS
Sequence of UniProt Q53ET0 (Q53ET0 whole entry, looked up): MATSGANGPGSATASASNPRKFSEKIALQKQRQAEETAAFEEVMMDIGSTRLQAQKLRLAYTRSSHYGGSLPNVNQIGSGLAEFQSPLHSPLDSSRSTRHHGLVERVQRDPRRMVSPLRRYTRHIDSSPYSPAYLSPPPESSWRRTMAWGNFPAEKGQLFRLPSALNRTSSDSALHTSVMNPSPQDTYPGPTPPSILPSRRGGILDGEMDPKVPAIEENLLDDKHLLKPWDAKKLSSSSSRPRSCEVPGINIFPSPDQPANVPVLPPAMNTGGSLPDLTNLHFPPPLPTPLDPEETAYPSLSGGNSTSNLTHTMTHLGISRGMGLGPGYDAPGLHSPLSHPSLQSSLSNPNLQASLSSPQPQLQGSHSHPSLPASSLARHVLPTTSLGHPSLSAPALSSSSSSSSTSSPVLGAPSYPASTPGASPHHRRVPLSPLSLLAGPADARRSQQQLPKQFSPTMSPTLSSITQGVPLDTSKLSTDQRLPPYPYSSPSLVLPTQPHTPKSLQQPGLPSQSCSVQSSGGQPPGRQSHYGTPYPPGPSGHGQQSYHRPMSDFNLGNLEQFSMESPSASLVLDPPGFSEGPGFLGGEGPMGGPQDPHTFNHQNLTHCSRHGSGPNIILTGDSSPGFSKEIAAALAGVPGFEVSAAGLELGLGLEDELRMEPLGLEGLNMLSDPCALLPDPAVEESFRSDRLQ
Sequence of UniProt Q86X95 (Q86X95 whole entry, looked up): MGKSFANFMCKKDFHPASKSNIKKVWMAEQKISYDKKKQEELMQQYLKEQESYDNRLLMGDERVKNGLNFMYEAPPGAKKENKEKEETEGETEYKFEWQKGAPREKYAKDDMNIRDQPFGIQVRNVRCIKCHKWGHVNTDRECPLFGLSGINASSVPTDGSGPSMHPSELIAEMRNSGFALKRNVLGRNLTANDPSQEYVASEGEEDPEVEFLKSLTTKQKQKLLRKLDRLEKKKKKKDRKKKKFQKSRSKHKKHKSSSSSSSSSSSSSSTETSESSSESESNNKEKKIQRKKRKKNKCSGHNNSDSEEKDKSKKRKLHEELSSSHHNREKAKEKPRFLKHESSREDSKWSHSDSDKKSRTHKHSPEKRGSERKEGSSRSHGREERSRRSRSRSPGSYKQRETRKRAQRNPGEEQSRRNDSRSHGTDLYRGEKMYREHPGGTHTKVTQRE
Sequence of UniProt P50416 (P50416 whole entry, looked up): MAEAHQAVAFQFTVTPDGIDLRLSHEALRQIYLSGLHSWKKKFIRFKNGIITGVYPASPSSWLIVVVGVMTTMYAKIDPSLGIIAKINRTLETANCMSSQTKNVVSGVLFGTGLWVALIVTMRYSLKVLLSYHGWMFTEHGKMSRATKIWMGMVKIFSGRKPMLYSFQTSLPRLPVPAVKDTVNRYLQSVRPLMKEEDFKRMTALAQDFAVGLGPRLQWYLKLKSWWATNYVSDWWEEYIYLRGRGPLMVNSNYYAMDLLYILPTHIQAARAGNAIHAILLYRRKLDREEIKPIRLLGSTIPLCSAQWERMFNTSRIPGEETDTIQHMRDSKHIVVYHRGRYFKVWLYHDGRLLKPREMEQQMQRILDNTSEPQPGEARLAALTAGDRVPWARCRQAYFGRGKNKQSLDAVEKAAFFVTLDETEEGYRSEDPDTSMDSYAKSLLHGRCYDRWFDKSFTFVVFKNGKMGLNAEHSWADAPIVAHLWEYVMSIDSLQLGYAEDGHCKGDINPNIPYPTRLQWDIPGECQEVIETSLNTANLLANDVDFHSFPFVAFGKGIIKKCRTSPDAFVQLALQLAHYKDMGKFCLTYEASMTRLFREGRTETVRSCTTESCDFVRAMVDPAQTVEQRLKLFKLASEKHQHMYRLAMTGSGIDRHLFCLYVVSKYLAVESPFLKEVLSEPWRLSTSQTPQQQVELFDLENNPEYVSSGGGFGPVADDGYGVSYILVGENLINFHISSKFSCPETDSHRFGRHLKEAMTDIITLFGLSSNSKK
Sequence of UniProt Q8N163 (Q8N163 whole entry, looked up): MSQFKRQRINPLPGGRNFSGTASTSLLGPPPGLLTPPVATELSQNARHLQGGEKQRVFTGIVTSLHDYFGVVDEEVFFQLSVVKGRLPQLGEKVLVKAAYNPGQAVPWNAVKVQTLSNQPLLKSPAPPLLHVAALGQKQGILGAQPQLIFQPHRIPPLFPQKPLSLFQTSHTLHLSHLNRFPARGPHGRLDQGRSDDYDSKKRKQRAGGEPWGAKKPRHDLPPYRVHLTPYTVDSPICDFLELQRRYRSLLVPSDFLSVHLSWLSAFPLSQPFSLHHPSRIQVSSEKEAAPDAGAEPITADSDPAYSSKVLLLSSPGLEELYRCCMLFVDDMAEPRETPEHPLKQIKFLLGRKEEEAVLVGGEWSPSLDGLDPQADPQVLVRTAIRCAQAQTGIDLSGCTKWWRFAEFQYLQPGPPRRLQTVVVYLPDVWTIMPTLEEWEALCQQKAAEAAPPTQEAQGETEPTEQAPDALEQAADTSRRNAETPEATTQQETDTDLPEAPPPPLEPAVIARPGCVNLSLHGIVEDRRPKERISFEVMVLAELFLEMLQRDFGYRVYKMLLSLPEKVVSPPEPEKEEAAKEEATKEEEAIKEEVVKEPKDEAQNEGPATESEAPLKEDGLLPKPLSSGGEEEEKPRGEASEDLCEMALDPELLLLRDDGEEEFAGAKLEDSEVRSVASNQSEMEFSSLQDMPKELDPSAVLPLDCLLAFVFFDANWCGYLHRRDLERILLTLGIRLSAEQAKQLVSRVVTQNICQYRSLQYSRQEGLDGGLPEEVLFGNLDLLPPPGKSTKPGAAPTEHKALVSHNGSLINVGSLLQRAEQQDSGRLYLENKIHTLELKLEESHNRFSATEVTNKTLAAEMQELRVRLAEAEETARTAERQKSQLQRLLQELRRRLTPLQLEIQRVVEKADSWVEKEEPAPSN
Sequence of UniProt P46109 (P46109 whole entry, looked up): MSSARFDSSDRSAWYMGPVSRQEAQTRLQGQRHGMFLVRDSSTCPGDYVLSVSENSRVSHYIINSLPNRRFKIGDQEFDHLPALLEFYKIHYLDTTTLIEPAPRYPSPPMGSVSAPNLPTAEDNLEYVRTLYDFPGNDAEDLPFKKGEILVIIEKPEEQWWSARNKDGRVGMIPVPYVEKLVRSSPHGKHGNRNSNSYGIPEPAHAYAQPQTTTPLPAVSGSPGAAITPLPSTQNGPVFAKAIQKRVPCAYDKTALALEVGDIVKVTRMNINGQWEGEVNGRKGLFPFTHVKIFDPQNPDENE
Sequence of UniProt Q5JTJ3 (Q5JTJ3 whole entry, looked up): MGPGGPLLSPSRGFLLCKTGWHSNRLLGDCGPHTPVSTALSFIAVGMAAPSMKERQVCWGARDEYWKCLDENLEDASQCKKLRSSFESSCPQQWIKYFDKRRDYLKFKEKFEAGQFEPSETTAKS
Sequence of UniProt Q8NHZ8 (Q8NHZ8 whole entry, looked up): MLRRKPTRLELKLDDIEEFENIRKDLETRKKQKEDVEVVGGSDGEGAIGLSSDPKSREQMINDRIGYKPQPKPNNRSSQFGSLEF
Sequence of UniProt P08962 (P08962 whole entry, looked up): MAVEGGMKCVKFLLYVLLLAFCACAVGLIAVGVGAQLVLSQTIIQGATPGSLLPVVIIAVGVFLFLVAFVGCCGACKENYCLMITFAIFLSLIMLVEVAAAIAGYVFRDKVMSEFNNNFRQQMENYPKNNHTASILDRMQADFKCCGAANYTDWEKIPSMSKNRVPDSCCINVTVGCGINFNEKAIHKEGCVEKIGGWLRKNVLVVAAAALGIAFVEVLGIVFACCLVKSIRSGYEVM
Sequence of UniProt Q01459 (Q01459 whole entry, looked up): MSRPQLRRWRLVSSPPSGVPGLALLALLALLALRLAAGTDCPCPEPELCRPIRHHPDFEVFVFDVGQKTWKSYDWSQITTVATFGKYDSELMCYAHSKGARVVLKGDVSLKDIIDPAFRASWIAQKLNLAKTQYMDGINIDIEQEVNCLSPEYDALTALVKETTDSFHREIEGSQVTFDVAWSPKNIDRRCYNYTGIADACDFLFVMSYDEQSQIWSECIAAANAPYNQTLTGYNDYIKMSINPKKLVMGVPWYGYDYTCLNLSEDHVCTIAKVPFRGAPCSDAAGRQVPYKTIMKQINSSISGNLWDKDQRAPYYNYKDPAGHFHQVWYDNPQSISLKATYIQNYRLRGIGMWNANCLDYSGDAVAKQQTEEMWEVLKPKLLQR
Sequence of UniProt Q16740 (Q16740 whole entry, looked up): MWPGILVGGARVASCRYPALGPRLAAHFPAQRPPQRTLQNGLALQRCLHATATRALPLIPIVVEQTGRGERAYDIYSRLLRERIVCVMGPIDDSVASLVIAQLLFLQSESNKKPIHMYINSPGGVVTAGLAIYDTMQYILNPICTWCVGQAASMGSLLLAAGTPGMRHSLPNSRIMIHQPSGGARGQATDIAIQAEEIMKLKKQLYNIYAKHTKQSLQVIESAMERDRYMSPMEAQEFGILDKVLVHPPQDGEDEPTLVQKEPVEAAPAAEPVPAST

log2 fold change, inactive:
CDC26 (UniProt Q8NHZ8) 0.355
CRTC2 (UniProt Q53ET0) -0.129
C1D (UniProt Q13901) -0.071
COA6 isoform 2 (UniProt Q5JTJ3) -0.053
CRKL (UniProt P46109) -0.069
CPT1A (UniProt P50416) 0
CCAR2 isoform 2 (UniProt Q8N163) 0.014
CIR1 (UniProt Q86X95) -0.144
CTBS (UniProt Q01459) -0.089
CLUH, A0A494C0R8 -0.081
CAD (UniProt P27708) 0.057
CLPP (UniProt Q16740) 0.023
CD63 (UniProt P08962) 0.009
COPS4 (UniProt Q9BT78) 0.054

What follows are targets tested with C1=CC=C2C(=C1)C3=NNC4=CC=CC(=C43)C2=O in the same assay as above.
Procedure, shortened: as §1

log2 fold change, inactive:
CDC37L1 (UniProt Q7L3B6) -0.012
CCNB1 (UniProt P14635) 0.002
CIT isoform 4 (UniProt O14578) -0.002
CALCOCO2 isoform 4 (UniProt Q13137) -0.057
CLCN3 isoform 2 (UniProt P51790) -0.017
CHCHD2 (UniProt Q9Y6H1) 0.098
CCNH (UniProt P51946) -0.004
CRK (UniProt P46108) 0.049
CHCHD1 (UniProt Q96BP2) 0.039
CALB1 (UniProt P05937) 0.027
CDK6 (UniProt Q00534) 0.04
COASY isoform 2 (UniProt Q13057) 0.043
CHD3 isoform 3 (UniProt Q12873) -0.123
CHCHD4 isoform 2 (UniProt Q8N4Q1) 0.053
CASP3 (UniProt P42574) 0.015
CSNK2B (UniProt P67870) 0.084
CSTF3 (UniProt Q12996) 0.035
C4orf33 (UniProt Q8N1A6) 0.016
COCH (UniProt O43405) -0.072
CD53 (UniProt P19397) -0.086
CD55 isoform 7 (UniProt P08174) -0.062
CLASP2 isoform 3 (UniProt O75122) 0.006
CDC26 (UniProt Q8NHZ8) 0.037
CRTC2 (UniProt Q53ET0) -0.14
C1D (UniProt Q13901) -0.044
COA6 isoform 2 (UniProt Q5JTJ3) -0.108
CRKL (UniProt P46109) -0.017
CPT1A (UniProt P50416) 0.081
CCAR2 isoform 2 (UniProt Q8N163) -0.039
CIR1 (UniProt Q86X95) -0.016
CTBS (UniProt Q01459) -0.002
CLUH, A0A494C0R8 0.03
CAD (UniProt P27708) -0.063
CLPP (UniProt Q16740) 0.035
CD63 (UniProt P08962) 0.002
COPS4 (UniProt Q9BT78) 0.024
